Data from PubChem BioAssay (Tox21).
Records with an inconclusive call do not appear. The source made the active and inactive calls. The call rests on the fitted dose curve; in most records, active means well fitted curve in the direction sought with a large enough effect in the repeat runs; inconclusive means weak or mixed curves; inactive means no such curve, though single readings can be large; an effect the other way counts as inactive or inconclusive.

Columns and labels:
[1] = qHTS RealTime-Glo MT Cell Viability Assay in HepG2 cells - 8 hour (AID 1224873); further: nearly all actives have a fitted effect of over 55% in size
Outline: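 HepG2 cells (600/well) mixed with RealTime-Glo MT reagent, settled 5 h at 37 C/5% CO2 before compound addition. Nonlytic NanoLuc luminescence from viable-cell prosubstrate reduction read repeatedly during 40 h treatment at 37 C.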

[2] = qHTS RealTime-Glo MT Cell Viability Assay in HEK293 cells - 40 hour (AID 1224874); conditions: RealTime-Glo luminescence; max response: active compounds read low; further: nearly all actives have a fitted effect of over 50% in size
Outline: (§1)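 Tox21 screen in HEK293 using RealTime-Glo MT chemistry, with cells and reagent co-dispensed. Luminescence proportional to viable cell number was captured at intervals during 40 h compound exposure at 37 C.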

[3] = A CellTox Green Cytotoxicity Assay to monitor cytotoxicity in HEK293 cells - 24 hour (AID 1224875); further: series mostly up to about 77 µM; nearly all actives have a fitted effect of over 45% in size
Outline: (§2)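 Seeding of HEK293 cells together with cytotoxicity dye preceded a 5 h incubation at 37 C/5% CO2. Test compounds in DMSO were then added and fluorescence monitored across 40 h.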

[4] = A CellTox Green Cytotoxicity Assay to monitor cytotoxicity in HepG2 cells - 16 hour (AID 1224876); further: nearly all actives have a fitted effect of over 45% in size
Outline: (§3)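 Nonlytic assay: viable cells exclude the dye, so fluorescence scales with cell death. HepG2 at 600 cells/well, compounds added after 5 h, signal read across 40 h.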

[5] = qHTS RealTime-Glo MT Cell Viability Assay in HepG2 cells - 32 hour (AID 1224877); further: nearly all actives have a fitted effect of over 55% in size
Outline: (§4)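 Viability was tracked continuously by NanoLuc luminescence from prosubstrate reduced by living HepG2 cells, at successive time points over 40 h of compound exposure. Cells with reagent were preincubated 5 h at 37 °C before compound addition.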

[6] = A CellTox Green Cytotoxicity Assay to monitor cytotoxicity in HepG2 cells - 24 hour (AID 1224878); further: nearly all actives have a fitted effect of over 45% in size
Outline: as §3

[7] = A CellTox Green Cytotoxicity Assay to monitor cytotoxicity in HepG2 cells - 40 hour (AID 1224879); further: nearly all actives have a fitted effect of over 40% in size
Outline: as §3

[8] = qHTS RealTime-Glo MT Cell Viability Assay in HEK293 cells - 0 hour (AID 1224880); further: top concentration of the series differs between compounds; nearly all actives have a fitted effect of over 45% in size
Outline: as §1

[9] = A CellTox Green Cytotoxicity Assay to monitor cytotoxicity in HEK293 cells - 32 hour (AID 1224881); further: nearly all actives have a fitted effect of over 40% in size
Outline: as §2

[10] = A CellTox Green Cytotoxicity Assay to monitor cytotoxicity in HepG2 cells - 0 hour (AID 1224882); further: nearly all actives have a fitted effect of over 35% in size
Outline: as §3

[11] = A CellTox Green Cytotoxicity Assay to monitor cytotoxicity in HepG2 cells - 32 hour (AID 1224883); further: nearly all actives have a fitted effect of over 50% in size
Outline: as §3

[12] = A CellTox Green Cytotoxicity Assay to monitor cytotoxicity in HEK293 cells - 8 hour (AID 1224884); further: nearly all actives have a fitted effect of over 35% in size
Outline: as §2

[13] = qHTS RealTime-Glo MT Cell Viability Assay in HEK293 cells - 24 hour (AID 1224886); further: top concentration of the series differs between compounds; nearly all actives have a fitted effect of over 50% in size
Outline: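 Viability tracked continuously by luminescence as live cells reduce a prosubstrate for NanoLuc; HEK293 cells preincubated 5 h, compound-treated at 37 C, and read at 0, 8, 16, 24, 32 and 40 h.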

[14] = qHTS RealTime-Glo MT Cell Viability Assay in HEK293 cells - 8 hour (AID 1224887); further: top concentration of the series differs between compounds; nearly all actives have a fitted effect of over 50% in size
Outline: as §1

[15] = A CellTox Green Cytotoxicity Assay to monitor cytotoxicity in HEK293 cells - 16 hour (AID 1224888); further: nearly all actives have a fitted effect of over 35% in size
Outline: as §2

[16] = qHTS RealTime-Glo MT Cell Viability Assay in HepG2 cells - 0 hour (AID 1224889); further: nearly all actives have a fitted effect of over 50% in size
Outline: as §4

[17] = A CellTox Green Cytotoxicity Assay to monitor cytotoxicity in HepG2 cells - 8 hour (AID 1224890); further: nearly all actives have a fitted effect of over 45% in size
Outline: as §3

[18] = qHTS assay to identify small molecule antagonists of the estrogen receptor alpha (ER-alpha) signaling pathway using the BG1 cell line in the presence of 0.1 nM 17-beta-estradiol - cell viability counter screen (AID 1259241); further: nearly all actives have a fitted effect of over 40% in size
Outline: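 CellTiter-Fluor read (30 min, 37C) on ER-alpha/ERE-luc VM7Luc4E2 cells; 22 hr compound treatment; agonist 0.1 nM E2 final; same-well multiplex.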

[19] = qHTS assay to identify small molecule antagonists of the androgen receptor (AR) signaling pathway using the MDA cell line in the presence of 0.5 nM R1881 - cell viability counter screen (AID 1259242); further: nearly all actives have a fitted effect of over 45% in size
Outline: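 R1881 at 0.5 nM final stimulated MDA-kb2 cells during 16 hr compound treatment at 37C. Cytotoxicity read: CellTiter-Fluor fluorescence after 30 min.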

[20] = qHTS RealTime-Glo MT Cell Viability Assay in HepG2 cells - 16 hour (AID 1224885); further: nearly all actives have a fitted effect of over 50% in size
Outline: as §4
On the % scale 0 is the no-effect control and ±100 the full control effect.

CN(C)CCN(C)CCN(C)C
inactive: outcome [1] | max response [2] 4.88% | outcome [3] | outcome [4] | Potency [5] | outcome [6] | Potency [7] | Potency [8] | outcome [9] | Potency [10] | Potency [11] | outcome [12] | Potency [13] | Potency [14] | outcome [15] | Potency [16] | outcome [17] | outcome [18] | outcome [19]

O=C(O)c1cc(C(=O)O)cc(C(=O)O)c1
inactive: outcome [1] | max response [2] 16.8% | outcome [3] | outcome [4] | Potency [5] | outcome [6] | Potency [7] | Potency [8] | outcome [9] | Potency [10] | Potency [11] | outcome [12] | outcome [20] | Potency [13] | Potency [14] | Potency [16] | outcome [17] | outcome [19]

Nc1ccncc1N
inactive: outcome [1] | max response [2] 13% | outcome [3] | outcome [4] | Potency [5] | outcome [6] | Potency [7] | Potency [8] | outcome [9] | Potency [10] | Potency [11] | outcome [12] | outcome [20] | Potency [13] | Potency [14] | Potency [16] | outcome [17] | outcome [18] | outcome [19]

O=C(O)CC(C(=O)O)S(=O)(=O)O (configuration not stated)
inactive: outcome [1] | max response [2] 5.69% | outcome [3] | outcome [4] | Potency [5] | outcome [6] | Potency [7] | Potency [8] | outcome [9] | Potency [10] | Potency [11] | outcome [12] | outcome [20] | Potency [14] | outcome [15] | Potency [16] | outcome [17] | outcome [19]

CCCCOCCOC(=O)COc1cc(Cl)c(Cl)cc1Cl
inactive: outcome [1] | max response [2] 4.7% | outcome [3] | outcome [4] | Potency [5] | outcome [6] | Potency [7] | Potency [8] | outcome [9] | Potency [10] | Potency [11] | outcome [12] | outcome [20] | Potency [14] | outcome [15] | Potency [16] | outcome [18] | outcome [19]

O=C1NC(=O)C2CC=CCC12 (configuration not stated)
inactive: outcome [1] | max response [2] 11.2% | outcome [3] | outcome [4] | Potency [5] | outcome [6] | Potency [7] | Potency [8] | outcome [9] | Potency [10] | Potency [11] | outcome [12] | outcome [20] | Potency [14] | outcome [15] | Potency [16] | outcome [17] | outcome [18] | outcome [19]

CC1=NS(=O)(=O)c2cc(Cl)ccc2N1
inactive: outcome [1] | max response [2] 2.07% | outcome [3] | outcome [4] | Potency [5] | outcome [6] | Potency [7] | Potency [8] | outcome [9] | Potency [10] | Potency [11] | outcome [12] | outcome [20] | Potency [14] | outcome [15] | Potency [16] | outcome [17] | outcome [18] | outcome [19]

C[C@@H]1C[C@H]2[C@@H]3C[C@H](F)C4=CC(=O)C(Cl)=C[C@]4(C)[C@@]3(F)[C@@H](O)C[C@]2(C)[C@@]1(O)C(=O)CO
inactive: outcome [1] | max response [2] -27.2% | outcome [3] | outcome [4] | Potency [5] | outcome [6] | Potency [7] | Potency [8] | outcome [9] | Potency [10] | Potency [11] | outcome [12] | outcome [20] | Potency [13] | Potency [14] | outcome [15] | outcome [17] | outcome [19]

COc1cc(C(=O)NCc2ccc(OCCN(C)C)cc2)cc(OC)c1OC
inactive: outcome [1] | max response [2] -23.7% | outcome [3] | outcome [4] | Potency [5] | outcome [6] | Potency [7] | Potency [8] | outcome [9] | Potency [11] | outcome [12] | outcome [20] | Potency [13] | Potency [14] | outcome [15] | Potency [16] | outcome [17] | outcome [18] | outcome [19]

CCOC(=O)C1=NOC(c2ccccc2)(c2ccccc2)C1
inactive: outcome [1] | max response [2] 3.23% | outcome [3] | outcome [4] | Potency [5] | outcome [6] | Potency [7] | Potency [8] | outcome [9] | Potency [10] | Potency [11] | outcome [12] | Potency [14] | outcome [15] | Potency [16] | outcome [18] | outcome [19]

C=C[Si](OC(C)=O)(OC(C)=O)OC(C)=O
inactive: outcome [1] | max response [2] 4.65% | outcome [3] | outcome [4] | Potency [5] | outcome [6] | Potency [7] | Potency [8] | outcome [9] | Potency [10] | Potency [11] | outcome [12] | outcome [20] | Potency [14] | outcome [15] | Potency [16] | outcome [18] | outcome [19]

NC(N)=NCCN1CCCCCCC1
inactive: viability change, negative = cytotoxic [1] 0.369% [at 0.29 µM] | max response [2] -2.62% | activity change [3] 3.96% [at 0.29 µM] | cytotoxicity increase [4] -11.2% [at 0.29 µM] | activity change, negative = cytotoxic [5] 0.55% [at 0.29 µM] | cytotoxicity [6] -13.4% [at 0.29 µM] | cytotoxicity increase [7] -13% [at 0.29 µM] | activity change, negative = cytotoxicity [8] -7.81% [at 0.29 µM] | cytotoxicity increase [9] 2.16% [at 0.29 µM] | cytotoxicity [10] -10% [at 0.29 µM] | cytotoxicity increase [11] -12.8% [at 0.29 µM] | cytotoxicity increase [12] 0.959% [at 0.29 µM] | activity change, negative = cytotoxic [20] 1.58% [at 0.29 µM] | activity change, negative = cytotoxicity [14] -0.479% [at 0.29 µM] | activity change [15] 1.24% [at 0.29 µM] | activity change, negative = cytotoxicity [16] 0.442% [at 0.29 µM] | cytotoxicity increase [17] -11.3% [at 0.29 µM] | viability change, negative = cytotoxic [19] 1.84% [at 0.349 µM]

CCO[Si](OCC)(OCC)c1ccccc1
inactive: outcome [1] | max response [2] 10.1% | outcome [3] | outcome [4] | Potency [5] | outcome [6] | Potency [7] | Potency [8] | outcome [9] | Potency [10] | Potency [11] | outcome [12] | outcome [20] | Potency [14] | outcome [15] | Potency [16] | outcome [18] | outcome [19]

CCCCOCCOC(=O)CCCCCCCCC(=O)OCCOCCCC
inactive: outcome [1] | max response [2] 7.25% | outcome [3] | outcome [4] | Potency [5] | outcome [6] | Potency [7] | Potency [8] | outcome [9] | Potency [11] | outcome [12] | outcome [20] | Potency [13] | Potency [14] | outcome [15] | Potency [16] | outcome [17] | outcome [18] | outcome [19]
